From publication PMC7862700, “An all-to-all approach to the identification of sequence-specific readers for epigenetic DNA modifications on cytosine” come the findings set out here.

What all share (test): DAPPL (digital affinity profiling via proximity ligation, sequencing); 10 mM Tris-HCl pH 7.5, 50 mM NaCl, 1 mM DTT, 4% glycerol, room temperature, 30 min; GST-TFs on glutathione beads, 16-mer random dsDNA library, 0.1% formaldehyde crosslink after washing; high values mean tight binding
Common to all, as to details: protein: recombinant; tags: N-terminal GST; dsDNA, one strand shown

One assay deals with T1, ERF (Homo sapiens, UniProt P50548 1-548).
T1 sequence: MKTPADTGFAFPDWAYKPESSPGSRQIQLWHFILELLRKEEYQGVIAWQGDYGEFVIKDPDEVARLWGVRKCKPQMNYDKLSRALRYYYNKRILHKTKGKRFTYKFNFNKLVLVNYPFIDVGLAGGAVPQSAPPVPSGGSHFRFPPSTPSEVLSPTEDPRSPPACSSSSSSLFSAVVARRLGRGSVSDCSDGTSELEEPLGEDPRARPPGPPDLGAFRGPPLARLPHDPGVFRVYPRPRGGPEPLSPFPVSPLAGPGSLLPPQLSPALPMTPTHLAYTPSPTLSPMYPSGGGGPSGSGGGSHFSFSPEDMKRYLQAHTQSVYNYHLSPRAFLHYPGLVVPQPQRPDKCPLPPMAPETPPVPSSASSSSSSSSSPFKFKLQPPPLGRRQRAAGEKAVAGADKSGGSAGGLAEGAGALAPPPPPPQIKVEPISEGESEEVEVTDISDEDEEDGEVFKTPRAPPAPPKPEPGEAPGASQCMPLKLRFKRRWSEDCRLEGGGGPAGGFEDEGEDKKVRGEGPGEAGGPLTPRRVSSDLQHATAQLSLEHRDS
In a few lines: (§1)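 In yeast, human transcription factors were expressed with a GST fusion, then pulled down on glutathione beads and given DNA barcodes. Pooled with a tag-only sample, they were exposed to 200 nmole of a 16-mer random double-stranded DNA library (Tris/NaCl/DTT/glycerol buffer, room temperature, 30 min), washed, crosslinked with 0.1% formaldehyde, proximity-ligated using BsaI/T4 ligase for 1 h at 37 °C, PCR-amplified and read on an Illumina NextSeq500. Each hexamer's frequency of reads for a factor, divided by the matching frequency for the tag-only sample, gives the binding signal.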

Another assay has as its target T2, ETV3L (Homo sapiens, UniProt Q6ZN32 1-361).
T2 sequence: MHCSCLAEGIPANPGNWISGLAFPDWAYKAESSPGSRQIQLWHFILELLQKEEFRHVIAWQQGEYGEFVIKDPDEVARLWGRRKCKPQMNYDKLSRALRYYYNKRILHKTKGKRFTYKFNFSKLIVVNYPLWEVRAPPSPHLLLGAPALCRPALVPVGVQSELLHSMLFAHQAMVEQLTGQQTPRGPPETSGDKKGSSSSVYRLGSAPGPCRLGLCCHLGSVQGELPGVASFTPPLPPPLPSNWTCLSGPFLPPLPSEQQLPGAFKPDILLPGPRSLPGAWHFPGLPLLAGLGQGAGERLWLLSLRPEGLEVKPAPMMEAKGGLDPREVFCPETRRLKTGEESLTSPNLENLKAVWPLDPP
In a few lines: as §1

A further assay has as its target T3, ETS2 (Homo sapiens, UniProt P15036 1-469).
T3 sequence: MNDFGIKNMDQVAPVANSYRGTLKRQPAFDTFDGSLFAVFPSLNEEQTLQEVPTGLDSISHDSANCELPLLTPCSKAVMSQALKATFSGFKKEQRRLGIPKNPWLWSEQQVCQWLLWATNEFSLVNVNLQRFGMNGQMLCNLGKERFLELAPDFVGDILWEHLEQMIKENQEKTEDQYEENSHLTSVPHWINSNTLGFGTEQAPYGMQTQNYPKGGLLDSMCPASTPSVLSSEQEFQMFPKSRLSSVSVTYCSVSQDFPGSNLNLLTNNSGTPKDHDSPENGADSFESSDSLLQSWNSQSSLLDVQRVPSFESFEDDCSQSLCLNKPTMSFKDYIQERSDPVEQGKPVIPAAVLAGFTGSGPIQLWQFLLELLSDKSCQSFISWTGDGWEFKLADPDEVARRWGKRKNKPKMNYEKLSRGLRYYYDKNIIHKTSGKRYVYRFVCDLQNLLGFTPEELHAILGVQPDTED
The method, boiled down:
as §1

A further assay has as its target T4, SPDEF (Homo sapiens, UniProt O95238 1-335).
T4 sequence: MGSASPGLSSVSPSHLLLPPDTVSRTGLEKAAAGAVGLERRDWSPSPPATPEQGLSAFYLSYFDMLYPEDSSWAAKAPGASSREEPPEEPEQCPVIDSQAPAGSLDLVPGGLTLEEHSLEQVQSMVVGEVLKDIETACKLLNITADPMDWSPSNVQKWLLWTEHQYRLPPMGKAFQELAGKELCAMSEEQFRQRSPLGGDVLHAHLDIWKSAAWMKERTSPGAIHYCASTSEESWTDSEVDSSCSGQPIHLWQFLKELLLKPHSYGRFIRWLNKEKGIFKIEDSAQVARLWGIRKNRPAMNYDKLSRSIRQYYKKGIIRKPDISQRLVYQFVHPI
The method, boiled down: as §1

A further assay concerns the target T5, ETV7 (Homo sapiens, UniProt Q9Y603 1-341).
T5 sequence: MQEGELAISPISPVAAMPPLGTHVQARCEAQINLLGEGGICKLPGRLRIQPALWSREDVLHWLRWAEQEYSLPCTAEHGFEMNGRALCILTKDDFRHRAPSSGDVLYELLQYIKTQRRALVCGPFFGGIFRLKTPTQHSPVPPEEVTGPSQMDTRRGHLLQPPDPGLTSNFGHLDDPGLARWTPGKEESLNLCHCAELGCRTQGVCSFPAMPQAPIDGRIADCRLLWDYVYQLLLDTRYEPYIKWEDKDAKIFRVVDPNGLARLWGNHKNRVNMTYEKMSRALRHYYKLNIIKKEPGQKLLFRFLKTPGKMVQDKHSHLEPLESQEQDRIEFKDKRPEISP
The method, boiled down: as §1

The target of a further assay is T6, ELF5 (Homo sapiens, UniProt Q9UKW6-2 1-255).
T6 sequence: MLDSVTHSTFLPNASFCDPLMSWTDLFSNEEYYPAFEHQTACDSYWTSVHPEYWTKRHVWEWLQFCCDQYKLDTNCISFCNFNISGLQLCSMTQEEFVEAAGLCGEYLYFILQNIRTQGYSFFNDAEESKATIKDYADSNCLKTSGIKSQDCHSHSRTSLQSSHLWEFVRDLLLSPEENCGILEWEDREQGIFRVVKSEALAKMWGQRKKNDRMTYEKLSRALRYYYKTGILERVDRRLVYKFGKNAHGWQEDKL
The method, boiled down:
as §1

Another assay addresses T7, ETV3 (Homo sapiens, UniProt P41162-2 1-143).
T7 sequence: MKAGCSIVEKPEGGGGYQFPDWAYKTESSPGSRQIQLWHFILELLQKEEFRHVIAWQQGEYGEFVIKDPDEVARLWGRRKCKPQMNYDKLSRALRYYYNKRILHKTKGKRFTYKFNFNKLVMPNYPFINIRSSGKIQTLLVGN
In a few lines:
as §1

For another assay, the target named is ETV6 (Homo sapiens, UniProt P41212 1-452). In a few lines: as §1
Chain of ETV6 (P41212 whole entry): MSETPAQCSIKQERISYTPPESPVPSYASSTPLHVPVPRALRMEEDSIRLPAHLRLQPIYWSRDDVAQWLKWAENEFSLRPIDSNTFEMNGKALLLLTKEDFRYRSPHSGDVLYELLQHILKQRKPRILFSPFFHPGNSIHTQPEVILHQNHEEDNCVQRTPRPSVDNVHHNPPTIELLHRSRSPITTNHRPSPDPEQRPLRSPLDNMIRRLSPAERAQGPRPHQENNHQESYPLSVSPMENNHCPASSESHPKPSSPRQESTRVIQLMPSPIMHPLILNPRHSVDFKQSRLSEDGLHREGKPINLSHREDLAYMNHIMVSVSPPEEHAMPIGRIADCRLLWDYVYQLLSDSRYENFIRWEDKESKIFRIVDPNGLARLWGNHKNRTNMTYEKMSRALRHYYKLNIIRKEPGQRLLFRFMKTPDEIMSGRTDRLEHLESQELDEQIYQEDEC

On to TTCGAG, for which the binding signal was 1.23 fold enrichment (6-mer frequency, TF over GST control) with ERF; 1.36 fold enrichment (6-mer frequency, TF over GST control) in the assay with ETV3L; 1.26 fold enrichment (6-mer frequency, TF over GST control) with ETS2; 1.19 fold enrichment (6-mer frequency, TF over GST control) with SPDEF; 1.18 fold enrichment (6-mer frequency, TF over GST control) with ETV7; 1.14 fold enrichment (6-mer frequency, TF over GST control) with ELF5. In addition, the binding signal with ETV3 was 1.09 fold enrichment (6-mer frequency, TF over GST control); in the assay with ETV6, 1.28 fold enrichment (6-mer frequency, TF over GST control).

In the case of ATGCCC, the binding signal with ERF is 1.31 fold enrichment (6-mer frequency, TF over GST control); with ETV3L it was 1.26 fold enrichment (6-mer frequency, TF over GST control); with ETS2, 1.29 fold enrichment (6-mer frequency, TF over GST control); with SPDEF it was 1.36 fold enrichment (6-mer frequency, TF over GST control); in the assay with ETV7 it was 1.45 fold enrichment (6-mer frequency, TF over GST control); with ELF5, 1.27 fold enrichment (6-mer frequency, TF over GST control). Moreover, the binding signal in the assay with ETV3 is 1.32 fold enrichment (6-mer frequency, TF over GST control); with ETV6, 1.35 fold enrichment (6-mer frequency, TF over GST control).

CACATT: the binding signal with ERF is 1.33 fold enrichment (6-mer frequency, TF over GST control); in the assay with ETV3L, 1.17 fold enrichment (6-mer frequency, TF over GST control); with ETS2, 1.2 fold enrichment (6-mer frequency, TF over GST control); with SPDEF it was 1.18 fold enrichment (6-mer frequency, TF over GST control); with ETV7, 1.18 fold enrichment (6-mer frequency, TF over GST control); in the assay with ELF5, 1.13 fold enrichment (6-mer frequency, TF over GST control). The binding signal with ETV3 was 1.12 fold enrichment (6-mer frequency, TF over GST control); with ETV6 it was 1.15 fold enrichment (6-mer frequency, TF over GST control).

On to GTTTTA, for which the binding signal with ERF is 1.2 fold enrichment (6-mer frequency, TF over GST control); with ETV3L, 1.02 fold enrichment (6-mer frequency, TF over GST control); with ETS2 it was 1.1 fold enrichment (6-mer frequency, TF over GST control); in the assay with SPDEF, 1.04 fold enrichment (6-mer frequency, TF over GST control); with ETV7 it was 1.23 fold enrichment (6-mer frequency, TF over GST control); in the assay with ELF5 it was 1.09 fold enrichment (6-mer frequency, TF over GST control). In addition, the binding signal was 1.21 fold enrichment (6-mer frequency, TF over GST control) with ETV3 and 1.13 fold enrichment (6-mer frequency, TF over GST control) with ETV6.

With TGCCGC, the binding signal is 1.32 fold enrichment (6-mer frequency, TF over GST control) with ERF; 1.22 fold enrichment (6-mer frequency, TF over GST control) with ETV3L; 1.33 fold enrichment (6-mer frequency, TF over GST control) with ETS2; 1.15 fold enrichment (6-mer frequency, TF over GST control) with SPDEF; 1.22 fold enrichment (6-mer frequency, TF over GST control) with ETV7; 1.22 fold enrichment (6-mer frequency, TF over GST control) in the assay with ELF5. For the same sequence, the binding signal was 1.36 fold enrichment (6-mer frequency, TF over GST control) with ETV3 and 1.27 fold enrichment (6-mer frequency, TF over GST control) with ETV6.

TGTACT: the binding signal was 1.11 fold enrichment (6-mer frequency, TF over GST control) with ERF; 1.26 fold enrichment (6-mer frequency, TF over GST control) with ETV3L; 1.27 fold enrichment (6-mer frequency, TF over GST control) with ETS2; 1.71 fold enrichment (6-mer frequency, TF over GST control) with SPDEF; 1.24 fold enrichment (6-mer frequency, TF over GST control) with ETV7; 1.37 fold enrichment (6-mer frequency, TF over GST control) in the assay with ELF5. Further, the binding signal with ETV3 was 1.22 fold enrichment (6-mer frequency, TF over GST control); with ETV6 it was 1.28 fold enrichment (6-mer frequency, TF over GST control).
